Assay [1] can be described thus: qHTS assay to identify small molecule antagonists of the estrogen receptor alpha (ER-alpha) signaling pathway using the BG1 cell line in the presence of 0.1 nM 17-beta-estradiol - cell viability counter screen (AID 1259241). Also: nearly all actives have a fitted effect of over 40% in size. In a few lines: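 Cells were plated and left 24 hr, compounds in DMSO were pinned in, 17beta-estradiol was added to 0.1 nM final, and after 22 hr CellTiter-Fluor reagent was added for 30 min before fluorescence was read.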
(qHTS replaces the single test concentration by a dilution series.)

For assay [2], the target named is Estrogen receptor (Homo sapiens) (UniProt P03372). Nature of the assay: qHTS assay to identify small molecule antagonists of the estrogen receptor alpha (ER-alpha) signaling pathway using the BG1 cell line in the presence of 0.1 nM 17-beta-estradiol (AID 1259244). Also: nearly all actives have a fitted effect of over 50% in size. In outline:
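VM7Luc4E2 cells (endogenous full-length ER-alpha, 4×ERE-luciferase), kept 5 days in phenol red-free, charcoal-stripped FBS medium; 4,000 cells/well. Compounds added with 0.1 nM (final) 17beta-estradiol, 22 hr at 37C; luminescence read with ONE-Glo after 30 min.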

Assay [3] in a line: qHTS assay to identify small molecule phospholipidosis (PLD) inducers (AID 1259344; active = well fitted curve in the direction sought with a large enough effect; an effect the other way counts as inactive or inconclusive). In a few lines:
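HepG2 cells on collagen I, attached 4 h at 37 C, were co-treated with compound and LipidTOX Red dye for 24 h at 37 C, then fixed with paraformaldehyde plus Hoechst 33342 and imaged by high-content microscopy for phospholipid accumulation.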

Assay [4] is described as follows: qHTS assay to identify small molecule HDAC inhibitors - cell viability counter screen (AID 1259365). Also: series mostly up to about 92 µM; nearly all actives have a fitted effect of over 50% in size. In a few lines:
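Counter screen in wild-type HCT-116 cells: compounds dissolved in DMSO are pin-transferred onto overnight-plated cells and left 2hr at 37C. ATP-based CellTiter-Glo luminescence then measures viable cells.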

A short description of assay [5]: qHTS assay to identify small molecule agonists of the sonic hedgehog signaling (Shh) pathway - cell viability counter screen (AID 1259366). Also: nearly all actives have a fitted effect of over 50% in size. In a few lines: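 Cells are plated at 2,000 per well and left 4hr at 37C, 5% CO2 before compound addition. After 23hr of treatment, CellTiter-Fluor reagent is added for 1hr at 37C and fluorescence is measured.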
A short description of assay [6]: qHTS assay to identify small molecule antagonists of the sonic hedgehog signaling (Shh) pathway - cell viability counter screen (AID 1259367). Also: nearly all actives have a fitted effect of over 55% in size. In a few lines: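 NIH/3T3-derived Gli1-Luc reporter cells (2,000 per well) rested 4 hr at 37 C, then received DMSO compounds plus conditioned medium. After 23 hr of treatment, CellTiter-Fluor was added for 1 hr at 37C and fluorescence read.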

Assay [7] in a line: qHTS assay to identify small molecule agonists of the sonic hedgehog signaling (Shh) pathway (AID 1259368; calls by dose curve;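 also: NIH/3T3-derived 3T3Gli1-Luc cells carrying a stable Gli1-driven firefly luciferase reporter; series mostly up to about 92 µM; nearly all actives have a fitted effect of over 15% in size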). In outline: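 NIH/3T3-derived 3T3Gli1-Luc cells with stably integrated Gli1-driven firefly luciferase, 2,000 cells/well, compounds added after 4 hr. Incubated 24 hr at 37C, 5% CO2; luminescence read after 30 min with luciferase reagent at room temperature.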
Assay [8] is described as follows: qHTS assay to identify small molecule antagonists of the sonic hedgehog signaling (Shh) pathway (AID 1259369; calls by dose curve; also: nearly all actives have a fitted effect of over 45% in size). In a few lines: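 NIH/3T3-derived Gli1-Luc reporter cells plated 4 h, dosed with compound, then stimulated with conditioned medium for 24 h at 37 C. Firefly luciferase luminescence read after 30 min with detection reagent at room temperature.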
Assay [9] has as its target Estrogen receptor beta (Homo sapiens) (UniProt Q92731). Put plainly: qHTS assay to identify small molecule agonists of the estrogen receptor beta (ER-beta) signaling pathway (AID 1259377; active = well fitted activation curve with a large enough effect in the signal ratio in the repeat runs, not every such curve was filed as active; the % refers to the signal ratio). In a few lines:
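Agonist mode cell assay in GripTite HEK293T cells expressing an ER-beta fusion that drives beta-lactamase from an Upstream Activator Sequence; 16 hr compound exposure at 37C, then 2 h LiveBLAzer B/G FRET substrate at room temperature, fluorescence read-out.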

For assay [10] the target is unchanged. Nature of the assay: qHTS assay to identify small molecule antagonists of the estrogen receptor beta (ER-beta) signaling pathway (AID 1259378; active = well fitted inhibition curve with a large enough effect in the signal ratio in the repeat runs, not every such curve was filed as active; the % refers to the signal ratio). In outline:
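ER-beta-UAS-bla HEK293T (GripTite) cells in 2% charcoal-stripped FBS medium were preincubated 6 hr at 37C, dosed with compound, then stimulated with 1 nM E2 (final) for 16 hr; beta-lactamase reporter read by B/G FRET fluorescence after 2 hr substrate loading.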

Assay [11] is described as follows: qHTS assay to identify small molecule agonists of the androgen receptor (AR) signaling pathway in the presence of an antagonist - cell viability counter screen (AID 1259379).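 Also: MDA-kb2 human breast cancer cells carrying an MMTV luciferase reporter; series mostly up to about 92 µM; nearly all actives have a fitted effect of over 25% in size.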 In outline: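 MDA-kb2 cells (MMTV-luciferase, AR/GR), 3,000/well, 5 h attachment, then 3.0 µM nilutamide (final) and compounds at 15 concentrations. Viability by CellTiter-Fluor fluorescence after 16 h at 37 °C, 0% CO2, in the reporter wells.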

Assay [12] can be described thus: qHTS assay to identify small molecule agonists of the estrogen receptor beta (ER-beta) signaling pathway - cell viability counter screen (AID 1259380). Also: nearly all actives have a fitted effect of over 30% in size. In a few lines:
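ER-beta-UAS-bla HEK293T cells in medium with 2% charcoal-stripped FBS, pre-incubated 6 hr, then treated 16 hr at 37C. Cytotoxicity read in the same wells by CellTiter-Glo luminescence after 30 min at room temperature.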

A short description of assay [13]: qHTS assay to identify small molecule antagonists of the estrogen receptor beta (ER-beta) signaling pathway - cell viability counter screen (AID 1259382). Also: series mostly up to about 92 µM; nearly all actives have a fitted effect of over 55% in size. In outline: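 ER-beta-UAS-bla HEK293T cells in 2% charcoal-stripped FBS medium, treated with compound plus 1 nM 17-beta-estradiol for 16 h at 37C. Viability read by CellTiter-Glo luminescence after 30 min at room temperature in the same wells.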

Assay [14] concerns the target Estrogen receptor (Homo sapiens) (UniProt P03372). Put plainly: qHTS assay to identify small molecule agonists of the estrogen receptor alpha (ER-alpha) signaling pathway in the presence of an antagonist (AID 1259383; calls by dose curve; also: top concentration of the series differs between compounds; nearly all actives have a fitted effect of over 15% in size). In outline: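 VM7Luc4E2 cells express endogenous full-length ER-alpha with an ERE-luciferase reporter and were hormone-deprived for 5 days. Compounds at 15 concentrations were added with 10.0nM ICI-182,780 for 22hr at 37C. Luminescence was read with ONE-Glo.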

Assay [15] concerns the target Thyrotropin receptor (Homo sapiens) (UniProt P16473). Put plainly: qHTS assay to identify small molecule antagonists of the thyroid stimulating hormone receptor (TSHR) signaling pathway (AID 1259385; calls by dose curve; also: nearly all actives have a fitted effect of over 20% in size). In outline: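 TSHR-HEK293 cells were plated and held 18 h at 37C/5% CO2, then given compound plus Ro20-1724 and stimulated with TSH at 1.5 ng/mL final. After 30 min at room temperature, cAMP was detected with cAMP-d2/anti-cAMP-cryptate (1 h) by fluorescence.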

Assay [16] can be described thus: qHTS assay to identify small molecule agonists of the estrogen receptor alpha (ER-alpha) signaling pathway in the presence of an antagonist - cell viability counter screen (AID 1259386).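 Also: series mostly up to about 92 µM; cells exposed to compounds for 22 h at 37 °C before the viability read; nearly all actives have a fitted effect of over 30% in size.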 In a few lines:
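Cell viability in VM7Luc4E2 cells (endogenous full-length ER-alpha) measured by CellTiter-Fluor fluorescence in the same wells as the luciferase screen. Cells pre-cultured 5 days in charcoal-stripped serum, then treated 22 h with compounds at 15 concentrations plus 10.0nM ICI-182,780.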

Assay [17] in a line: qHTS assay to identify small molecule antagonists of the androgen receptor (AR) signaling pathway using the MDA cell line in the presence of 0.5 nM R1881 - cell viability counter screen (AID 1259242). Also: nearly all actives have a fitted effect of over 45% in size. In a few lines: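 MDA-kb2 cells (MMTV-luciferase, AR/GR responsive) were treated with compounds plus 0.5 nM R1881 (final) for 16 hr at 37C, 0% CO2. Viability was then read in the same wells as live-cell protease fluorescence (CellTiter-Fluor, 30 min).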

The target in assay [18] is Androgen receptor (Homo sapiens) (UniProt P10275). Nature of the assay: qHTS assay to identify small molecule antagonists of the androgen receptor (AR) signaling pathway using the MDA cell line in the presence of 0.5 nM R1881 (AID 1259243). Also: nearly all actives have a fitted effect of over 50% in size. In outline: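 MDA-kb2 cells (MMTV-luciferase, responsive to AR and GR) at 3,000/well, rested 5 h at 37C, 0% CO2, then given compounds plus 0.5 nM R1881 (final) for 16 hr. Luciferase read with ONE-Glo after 30 min at room temperature.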
Chain of Androgen receptor (Homo sapiens) (P10275 whole entry, looked up): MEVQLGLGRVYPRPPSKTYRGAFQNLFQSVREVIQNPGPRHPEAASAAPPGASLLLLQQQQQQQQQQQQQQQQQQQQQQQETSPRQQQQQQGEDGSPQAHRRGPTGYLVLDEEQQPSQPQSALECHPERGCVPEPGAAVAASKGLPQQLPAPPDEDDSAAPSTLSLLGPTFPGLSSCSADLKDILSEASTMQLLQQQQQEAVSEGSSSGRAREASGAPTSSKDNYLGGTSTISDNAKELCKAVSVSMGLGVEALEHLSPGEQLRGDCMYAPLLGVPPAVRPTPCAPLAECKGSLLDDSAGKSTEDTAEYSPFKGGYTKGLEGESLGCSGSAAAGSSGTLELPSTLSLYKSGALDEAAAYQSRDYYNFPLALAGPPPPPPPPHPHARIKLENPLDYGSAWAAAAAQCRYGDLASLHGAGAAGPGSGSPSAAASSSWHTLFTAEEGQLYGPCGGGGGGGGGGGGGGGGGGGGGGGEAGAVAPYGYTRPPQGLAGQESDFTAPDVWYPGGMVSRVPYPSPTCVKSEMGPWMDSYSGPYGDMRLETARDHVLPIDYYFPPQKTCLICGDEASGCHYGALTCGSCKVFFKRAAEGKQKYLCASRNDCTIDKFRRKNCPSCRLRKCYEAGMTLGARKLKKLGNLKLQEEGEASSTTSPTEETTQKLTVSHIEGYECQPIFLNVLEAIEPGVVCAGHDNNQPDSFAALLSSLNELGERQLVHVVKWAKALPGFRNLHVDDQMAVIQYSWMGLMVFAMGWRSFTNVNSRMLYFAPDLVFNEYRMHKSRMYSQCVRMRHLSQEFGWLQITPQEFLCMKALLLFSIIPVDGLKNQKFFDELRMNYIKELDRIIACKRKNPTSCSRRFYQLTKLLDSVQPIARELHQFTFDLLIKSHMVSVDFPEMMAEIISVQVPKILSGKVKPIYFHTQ

Assay [19] in a line: qHTS assay to identify small molecule HDAC inhibitors (AID 1259364). Also: nearly all actives have a fitted effect of over 45% in size. Also: potency is read from the fitted curve at half-maximal effect. In outline: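 Wild-type HCT-116 cells, plated overnight at 37 C, exposed to compounds 2 hr at 37 C; luminogenic HDAC-Glo substrate then added 30 min at room temperature. Luminescence reports relative endogenous class I/II HDAC activity.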
A short description of assay [20]: qHTS assay to identify small molecule agonists or antagonists of the thyroid stimulating hormone receptor (TSHR) signaling pathway - wild type cell line counter screen (AID 1259384; calls by dose curve). In outline: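 Wild-type HEK293 cells were plated 18 h at 37 C/5% CO2, pin-dosed with compound plus Ro20-1724 medium, held 30 min at room temperature, then given cAMP-d2 and anti-cAMP-cryptate; fluorescence was read after 1 h. Fifteen concentrations, triplicate.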

Values without a mark were called inactive. Results filed as inconclusive are left out. Calls of active or inactive are those of the source. Unless noted, calls follow the shape of the dose curve; as a rule, active = well fitted curve in the direction sought with a large enough effect in the repeat runs; inconclusive = weak or mixed curves; inactive = no such curve, though single readings can be large; an effect the other way counts as inactive or inconclusive.

These results are taken from PubChem BioAssay (Tox21).
% is scaled to controls: 0 for no effect and ±100 for the full control effect.

Chain of Thyrotropin receptor (Homo sapiens) (P16473 whole entry, looked up): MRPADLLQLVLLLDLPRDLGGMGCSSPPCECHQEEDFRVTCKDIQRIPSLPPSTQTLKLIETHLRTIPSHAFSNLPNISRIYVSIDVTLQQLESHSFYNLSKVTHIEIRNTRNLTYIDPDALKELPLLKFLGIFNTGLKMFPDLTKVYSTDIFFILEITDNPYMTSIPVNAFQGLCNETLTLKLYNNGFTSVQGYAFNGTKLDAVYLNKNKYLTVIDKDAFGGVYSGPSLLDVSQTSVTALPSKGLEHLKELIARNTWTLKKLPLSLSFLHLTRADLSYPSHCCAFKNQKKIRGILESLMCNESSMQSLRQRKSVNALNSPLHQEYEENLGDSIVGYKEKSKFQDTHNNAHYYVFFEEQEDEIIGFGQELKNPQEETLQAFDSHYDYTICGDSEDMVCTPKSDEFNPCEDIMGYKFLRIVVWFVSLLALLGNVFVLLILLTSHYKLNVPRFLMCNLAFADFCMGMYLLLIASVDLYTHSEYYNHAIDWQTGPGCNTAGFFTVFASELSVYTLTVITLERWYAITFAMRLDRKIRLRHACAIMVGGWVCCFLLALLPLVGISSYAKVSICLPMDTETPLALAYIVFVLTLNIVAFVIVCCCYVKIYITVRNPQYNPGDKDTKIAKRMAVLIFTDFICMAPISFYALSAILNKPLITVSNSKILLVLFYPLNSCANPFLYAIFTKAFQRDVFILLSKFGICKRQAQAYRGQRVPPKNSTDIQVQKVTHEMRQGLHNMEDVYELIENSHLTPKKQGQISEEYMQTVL
Chain of Estrogen receptor beta (Homo sapiens) (Q92731 whole entry, looked up, the tested form may be a part): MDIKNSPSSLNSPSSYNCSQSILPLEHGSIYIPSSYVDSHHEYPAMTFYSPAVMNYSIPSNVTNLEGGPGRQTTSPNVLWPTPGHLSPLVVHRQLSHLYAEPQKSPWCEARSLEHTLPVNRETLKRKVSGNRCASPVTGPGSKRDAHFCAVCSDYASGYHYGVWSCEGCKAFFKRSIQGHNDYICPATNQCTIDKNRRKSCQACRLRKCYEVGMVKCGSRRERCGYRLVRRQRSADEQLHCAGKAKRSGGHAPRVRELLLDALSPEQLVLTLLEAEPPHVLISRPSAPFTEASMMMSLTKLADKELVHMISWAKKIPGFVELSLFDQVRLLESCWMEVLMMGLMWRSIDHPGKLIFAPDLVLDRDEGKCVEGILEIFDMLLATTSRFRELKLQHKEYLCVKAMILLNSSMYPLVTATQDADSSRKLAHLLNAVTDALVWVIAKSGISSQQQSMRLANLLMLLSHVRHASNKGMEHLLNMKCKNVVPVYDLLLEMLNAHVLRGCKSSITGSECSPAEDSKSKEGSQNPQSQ
Chain of Estrogen receptor (Homo sapiens) (P03372 whole entry, looked up): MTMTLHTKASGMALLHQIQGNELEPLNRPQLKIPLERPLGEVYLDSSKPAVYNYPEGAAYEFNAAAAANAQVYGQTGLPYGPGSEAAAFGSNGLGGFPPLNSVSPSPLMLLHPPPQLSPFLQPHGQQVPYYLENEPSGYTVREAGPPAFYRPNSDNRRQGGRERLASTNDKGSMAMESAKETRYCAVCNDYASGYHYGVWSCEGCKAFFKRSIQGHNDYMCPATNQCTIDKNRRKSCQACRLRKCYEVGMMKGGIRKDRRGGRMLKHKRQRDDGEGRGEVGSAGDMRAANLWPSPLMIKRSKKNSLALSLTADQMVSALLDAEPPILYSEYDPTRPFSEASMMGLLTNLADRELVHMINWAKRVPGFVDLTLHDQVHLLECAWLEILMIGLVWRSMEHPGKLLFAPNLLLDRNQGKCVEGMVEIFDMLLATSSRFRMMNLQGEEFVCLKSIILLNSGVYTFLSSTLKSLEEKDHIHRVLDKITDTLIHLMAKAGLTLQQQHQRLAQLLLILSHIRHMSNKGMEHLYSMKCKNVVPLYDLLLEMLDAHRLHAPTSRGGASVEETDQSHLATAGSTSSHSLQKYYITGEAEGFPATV

With `O=C[C@H](O)[C@@H](O)[C@H](O)[C@H](O)CO`, the result in [1], in assay [2], in assay [4], in [7], in assay [9] and in assay [10] was inactive. Besides, the PLD induction in [3] was -4.07% [at 7.66 µM]. Also, the Potency result in assay [5], in assay [6], in [8], in [11], in assay [12] and in [13] was “inactive” in each case. Moreover, the Potency result in [14], in assay [15] and in assay [16] was “inactive” throughout.
With `NS(=O)(=O)c1cc(C(=O)NN2C[C@H]3[C@H]4CCC(C4)[C@H]3C2)ccc1Cl`, the Potency entry in assay [17], in assay [18], in [19], in assay [6], in assay [8] and in assay [11] was “inactive” throughout. Besides, the Potency entry in [12], in [13], in assay [14], in assay [15] and in [16] was “inactive” each time. Further, the result in [2], in [4], in assay [9], in [10] and in assay [20] was inactive.
For `C/C=C(\C)C#N`, the result in assay [1], in [4], in [7], in [10] and in assay [20] was inactive. Also, the Potency result in assay [19], in [5], in assay [6], in assay [8], in [11] and in assay [12] was “inactive” throughout. Moreover, the Potency result in [13], in assay [14], in [15] and in assay [16] was “inactive” in each case.
On to `CN(C)CCCSc1ccccc1NC(=O)/C=C/c1ccccc1`, for which the result in assay [1], in assay [2], in [4], in [7] and in [20] was inactive. In addition, the Potency in [19] is 8.41 µM (active). Also, the Potency entry in assay [5], in assay [6], in [8], in assay [11], in assay [12] and in assay [13] was “inactive” each time. Besides, the Potency entry in [14], in assay [15] and in [16] was “inactive” in each case.
`CCCCCCCCCCCCN(CCCCCCCCCCCC)CCCCCCCCCCCC`: the outcome in assay [1], in assay [4], in assay [7] and in [20] was inactive. In addition, the Potency entry in assay [19], in [5], in assay [6], in [8], in [11] and in assay [12] was “inactive” throughout. For the same compound, the Potency entry in assay [13], in assay [15] and in assay [16] was “inactive” in each case.
Consider `Cn1c(N)c(N=O)c(=O)n(C)c1=O`, for which the result in assay [1], in [4] and in [7] was inactive. Further, the Potency result in assay [19], in assay [5], in assay [6], in assay [8], in [11] and in [12] was “inactive” throughout. Also, the Potency result in assay [13] and in assay [16] was “inactive” each time.
For `COc1cc(C(=O)N2CCCCCCC2)cc(OC)c1OC`, the outcome in assay [1], in assay [2], in [4], in assay [7], in assay [9] and in assay [10] was inactive. The result in assay [20] was inactive. For the same compound, the Potency entry in assay [19], in assay [5], in assay [6], in [11], in assay [12] and in assay [13] was “inactive” throughout. In addition, the Potency result in assay [14], in assay [15] and in assay [16] was “inactive” each time.
With `C[C@@H]1CCN(C(=O)[C@H](CCCN=C(N)N)NS(=O)(=O)c2cccc3c2NC[C@H](C)C3)[C@@H](C(=O)O)C1`, the outcome in assay [1], in [2], in assay [4], in [7] and in assay [20] was inactive. The Potency result in assay [3], in assay [5], in [6], in [11], in [12] and in assay [13] was “inactive” throughout. Moreover, the Potency entry in assay [15] and in [16] was “inactive” each time.
As to `Cc1ccc(C#N)cc1`, the result in assay [1], in assay [2], in assay [4], in assay [9], in assay [10] and in assay [20] was inactive. The Potency result in [19], in assay [5], in assay [6], in assay [8], in assay [11] and in [12] was “inactive” in each case. For the same compound, the Potency result in assay [13], in assay [14], in assay [15] and in assay [16] was “inactive” in each case.
